# Test results from PMC7862700, “An all-to-all approach to the identification of sequence-specific readers for epigenetic DNA modifications on cytosine”.
# What was measured:
# Test in all cases: DAPPL (digital affinity profiling via proximity ligation, sequencing); 10 mM Tris-HCl pH 7.5, 50 mM NaCl, 1 mM DTT, 4% glycerol, room temperature, 30 min; GST-TFs on glutathione beads, 16-mer random dsDNA library, 0.1% formaldehyde crosslink after washing; high values mean tight binding
# Details in all cases: protein: recombinant; tags: N-terminal GST; dsDNA, one strand shown
# FEV = target: T1, FEV (Homo sapiens, UniProt Q99581 1-238)
# T1 sequence: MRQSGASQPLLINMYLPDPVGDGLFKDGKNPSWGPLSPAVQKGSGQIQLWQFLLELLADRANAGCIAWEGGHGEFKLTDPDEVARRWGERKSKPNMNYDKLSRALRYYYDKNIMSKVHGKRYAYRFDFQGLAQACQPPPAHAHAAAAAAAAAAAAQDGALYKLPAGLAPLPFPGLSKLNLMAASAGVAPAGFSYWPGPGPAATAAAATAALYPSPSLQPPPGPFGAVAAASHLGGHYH
# In short: (§1)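 A tag-only sample was pooled with DNA-barcoded human transcription factors that had been expressed in yeast as GST fusions and captured on glutathione beads. The pools were incubated for 30 min at room temperature with 200 nmole of a random double-stranded 16-mer DNA library in Tris/NaCl/DTT/glycerol buffer, then washed, crosslinked with 0.1% formaldehyde, proximity-ligated (BsaI/T4 ligase, 1 h, 37 °C), PCR-amplified and sequenced on an Illumina NextSeq500. Binding signal is each hexamer's read frequency for a factor divided by its frequency for the tag-only sample.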
# ETV5 = ETV5 (Homo sapiens, UniProt P41161 1-510)
# In short: as §1
# SPIC = target: T2, SPIC (Homo sapiens, UniProt Q8N5J4 1-248)
# T2 sequence: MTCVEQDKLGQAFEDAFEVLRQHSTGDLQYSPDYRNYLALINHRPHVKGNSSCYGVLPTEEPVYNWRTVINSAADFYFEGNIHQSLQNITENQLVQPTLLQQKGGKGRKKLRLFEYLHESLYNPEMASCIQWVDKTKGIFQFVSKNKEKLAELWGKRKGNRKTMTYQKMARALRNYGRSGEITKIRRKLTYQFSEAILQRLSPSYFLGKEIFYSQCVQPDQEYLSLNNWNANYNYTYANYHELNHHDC
# In short: as §1
# ELF4 = ELF4 (Homo sapiens, UniProt Q99607 1-663)
# In short: as §1
# ELK4 = target: T3, ELK4 (Homo sapiens, UniProt P28324-2 1-405)
# T3 sequence: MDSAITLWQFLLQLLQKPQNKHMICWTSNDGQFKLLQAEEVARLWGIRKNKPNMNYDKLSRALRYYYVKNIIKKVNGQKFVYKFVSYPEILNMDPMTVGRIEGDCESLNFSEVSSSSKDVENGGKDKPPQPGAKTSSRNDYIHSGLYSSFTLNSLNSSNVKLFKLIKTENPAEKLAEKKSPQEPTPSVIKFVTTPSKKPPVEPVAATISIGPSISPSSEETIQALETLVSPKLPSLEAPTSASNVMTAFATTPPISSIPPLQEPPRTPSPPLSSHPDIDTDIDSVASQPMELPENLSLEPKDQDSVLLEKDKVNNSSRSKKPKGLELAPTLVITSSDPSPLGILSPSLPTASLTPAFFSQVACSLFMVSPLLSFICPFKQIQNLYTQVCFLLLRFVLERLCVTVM
# In short: as §1
# ETV2 = target: T4, ETV2 (Homo sapiens, UniProt O00321 1-342)
# T4 sequence: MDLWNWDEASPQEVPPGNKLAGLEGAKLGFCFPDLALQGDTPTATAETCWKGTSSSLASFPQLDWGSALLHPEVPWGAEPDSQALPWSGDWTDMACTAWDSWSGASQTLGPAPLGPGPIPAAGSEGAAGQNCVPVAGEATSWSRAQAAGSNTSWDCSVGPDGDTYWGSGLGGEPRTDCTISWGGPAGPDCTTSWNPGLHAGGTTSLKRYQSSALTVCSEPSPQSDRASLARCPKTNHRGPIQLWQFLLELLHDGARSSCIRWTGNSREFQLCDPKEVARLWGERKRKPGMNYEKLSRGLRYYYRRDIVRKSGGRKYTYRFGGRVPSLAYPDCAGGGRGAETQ
# In short: as §1
# ELF3 = target: T5, ELF3 (Homo sapiens, UniProt P78545 1-371)
# T5 sequence: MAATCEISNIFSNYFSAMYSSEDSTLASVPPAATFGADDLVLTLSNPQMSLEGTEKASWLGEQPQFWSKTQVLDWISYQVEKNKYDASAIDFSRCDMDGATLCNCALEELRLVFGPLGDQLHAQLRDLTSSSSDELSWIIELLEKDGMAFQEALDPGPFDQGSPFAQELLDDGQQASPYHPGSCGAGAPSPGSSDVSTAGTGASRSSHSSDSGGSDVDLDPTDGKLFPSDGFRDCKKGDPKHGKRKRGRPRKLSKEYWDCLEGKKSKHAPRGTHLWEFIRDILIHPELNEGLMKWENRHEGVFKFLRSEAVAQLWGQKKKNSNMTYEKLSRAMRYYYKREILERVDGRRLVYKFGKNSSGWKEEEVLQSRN
# In short: as §1
# CRX = CRX (Homo sapiens, UniProt O43186 1-299)
# In short: as §1
# ETV1 = ETV1 (Homo sapiens, UniProt P50549 1-477)
# In short: as §1
# ERF = target: T6, ERF (Homo sapiens, UniProt P50548 1-548)
# T6 sequence: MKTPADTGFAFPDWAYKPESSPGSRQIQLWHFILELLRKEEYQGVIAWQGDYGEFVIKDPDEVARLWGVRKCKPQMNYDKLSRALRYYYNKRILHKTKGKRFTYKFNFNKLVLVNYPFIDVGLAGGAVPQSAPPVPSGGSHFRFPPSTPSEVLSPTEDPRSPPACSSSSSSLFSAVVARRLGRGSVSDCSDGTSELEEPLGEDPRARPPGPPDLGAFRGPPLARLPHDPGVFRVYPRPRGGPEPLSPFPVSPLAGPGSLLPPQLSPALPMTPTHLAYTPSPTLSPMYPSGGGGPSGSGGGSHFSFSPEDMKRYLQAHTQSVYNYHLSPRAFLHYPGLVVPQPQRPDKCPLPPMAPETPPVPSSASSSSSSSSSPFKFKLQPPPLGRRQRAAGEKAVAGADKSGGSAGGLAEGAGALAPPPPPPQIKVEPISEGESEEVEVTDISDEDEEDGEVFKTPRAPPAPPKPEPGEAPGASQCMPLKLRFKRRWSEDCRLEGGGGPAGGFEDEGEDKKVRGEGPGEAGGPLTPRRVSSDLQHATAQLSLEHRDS
# In short: as §1
# ETV3L = target: T7, ETV3L (Homo sapiens, UniProt Q6ZN32 1-361)
# T7 sequence: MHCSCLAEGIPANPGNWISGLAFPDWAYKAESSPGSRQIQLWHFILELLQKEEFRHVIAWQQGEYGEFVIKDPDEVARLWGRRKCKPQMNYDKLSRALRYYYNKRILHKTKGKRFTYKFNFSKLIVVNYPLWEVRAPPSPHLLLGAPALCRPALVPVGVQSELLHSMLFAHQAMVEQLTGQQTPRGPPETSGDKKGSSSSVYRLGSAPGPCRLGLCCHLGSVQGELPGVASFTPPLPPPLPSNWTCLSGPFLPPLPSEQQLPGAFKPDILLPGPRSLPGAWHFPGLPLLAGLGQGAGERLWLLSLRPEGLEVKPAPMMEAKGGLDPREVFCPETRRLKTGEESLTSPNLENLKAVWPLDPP
# In short: as §1
# ETS2 = target: T8, ETS2 (Homo sapiens, UniProt P15036 1-469)
# T8 sequence: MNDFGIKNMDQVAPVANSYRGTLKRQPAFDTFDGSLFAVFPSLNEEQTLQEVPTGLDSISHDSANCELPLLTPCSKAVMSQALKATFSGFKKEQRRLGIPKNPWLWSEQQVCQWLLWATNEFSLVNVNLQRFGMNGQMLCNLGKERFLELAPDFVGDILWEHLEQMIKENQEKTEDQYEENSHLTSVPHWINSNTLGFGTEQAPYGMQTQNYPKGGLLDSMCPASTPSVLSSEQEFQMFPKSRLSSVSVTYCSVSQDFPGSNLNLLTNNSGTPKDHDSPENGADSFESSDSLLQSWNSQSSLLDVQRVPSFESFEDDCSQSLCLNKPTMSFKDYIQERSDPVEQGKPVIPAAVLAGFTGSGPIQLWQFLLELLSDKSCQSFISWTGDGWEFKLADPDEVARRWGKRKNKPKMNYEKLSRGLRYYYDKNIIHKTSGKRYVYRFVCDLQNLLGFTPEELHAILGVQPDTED
# In short: as §1
# SPDEF = target: T9, SPDEF (Homo sapiens, UniProt O95238 1-335)
# T9 sequence: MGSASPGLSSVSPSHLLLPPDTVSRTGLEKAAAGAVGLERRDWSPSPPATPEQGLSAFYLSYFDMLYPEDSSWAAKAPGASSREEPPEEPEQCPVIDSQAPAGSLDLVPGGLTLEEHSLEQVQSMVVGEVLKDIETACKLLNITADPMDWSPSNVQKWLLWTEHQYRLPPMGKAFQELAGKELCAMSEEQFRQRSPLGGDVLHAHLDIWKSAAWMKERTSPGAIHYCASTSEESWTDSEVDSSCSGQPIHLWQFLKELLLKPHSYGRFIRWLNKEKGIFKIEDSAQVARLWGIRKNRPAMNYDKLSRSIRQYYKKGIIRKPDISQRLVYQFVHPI
# In short: as §1
# ETV7 = target: T10, ETV7 (Homo sapiens, UniProt Q9Y603 1-341)
# T10 sequence: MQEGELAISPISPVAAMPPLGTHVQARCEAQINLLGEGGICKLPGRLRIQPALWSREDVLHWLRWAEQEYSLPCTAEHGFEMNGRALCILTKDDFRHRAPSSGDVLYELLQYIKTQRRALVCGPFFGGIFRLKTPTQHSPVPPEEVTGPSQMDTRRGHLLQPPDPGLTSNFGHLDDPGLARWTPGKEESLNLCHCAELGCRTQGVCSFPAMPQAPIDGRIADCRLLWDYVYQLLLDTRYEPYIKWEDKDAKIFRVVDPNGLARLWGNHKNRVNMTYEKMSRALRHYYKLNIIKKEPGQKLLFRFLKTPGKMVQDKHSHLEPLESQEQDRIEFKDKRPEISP
# In short: as §1
# ELF5 = target: T11, ELF5 (Homo sapiens, UniProt Q9UKW6-2 1-255)
# T11 sequence: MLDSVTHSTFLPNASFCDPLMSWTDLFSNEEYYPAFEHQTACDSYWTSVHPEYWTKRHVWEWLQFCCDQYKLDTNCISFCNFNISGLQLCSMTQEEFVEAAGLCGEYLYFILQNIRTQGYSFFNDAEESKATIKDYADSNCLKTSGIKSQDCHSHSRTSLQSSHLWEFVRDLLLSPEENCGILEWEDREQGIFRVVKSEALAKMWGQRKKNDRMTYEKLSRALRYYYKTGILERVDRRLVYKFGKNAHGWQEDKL
# In short: as §1
# ETV3 = target: T12, ETV3 (Homo sapiens, UniProt P41162-2 1-143)
# T12 sequence: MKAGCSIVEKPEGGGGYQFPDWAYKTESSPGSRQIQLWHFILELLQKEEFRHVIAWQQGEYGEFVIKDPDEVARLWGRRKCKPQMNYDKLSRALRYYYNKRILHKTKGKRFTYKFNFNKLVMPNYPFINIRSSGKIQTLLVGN
# In short: as §1
# ETV6 = ETV6 (Homo sapiens, UniProt P41212 1-452)
# In short: as §1
# Chain of ETV1 (P50549 whole entry): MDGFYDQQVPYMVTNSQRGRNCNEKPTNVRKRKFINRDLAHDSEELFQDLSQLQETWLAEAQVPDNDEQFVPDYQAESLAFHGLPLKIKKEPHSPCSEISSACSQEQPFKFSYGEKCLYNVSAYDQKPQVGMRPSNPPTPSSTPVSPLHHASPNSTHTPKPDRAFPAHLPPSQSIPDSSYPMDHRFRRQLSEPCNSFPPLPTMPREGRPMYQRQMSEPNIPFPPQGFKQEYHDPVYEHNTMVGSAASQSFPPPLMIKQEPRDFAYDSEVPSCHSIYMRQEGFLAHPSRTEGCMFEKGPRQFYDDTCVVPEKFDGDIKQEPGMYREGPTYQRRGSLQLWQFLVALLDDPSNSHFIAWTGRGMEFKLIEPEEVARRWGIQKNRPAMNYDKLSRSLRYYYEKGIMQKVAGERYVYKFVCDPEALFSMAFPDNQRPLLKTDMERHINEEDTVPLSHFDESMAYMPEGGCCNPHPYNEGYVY
# Chain of ELF4 (Q99607 whole entry): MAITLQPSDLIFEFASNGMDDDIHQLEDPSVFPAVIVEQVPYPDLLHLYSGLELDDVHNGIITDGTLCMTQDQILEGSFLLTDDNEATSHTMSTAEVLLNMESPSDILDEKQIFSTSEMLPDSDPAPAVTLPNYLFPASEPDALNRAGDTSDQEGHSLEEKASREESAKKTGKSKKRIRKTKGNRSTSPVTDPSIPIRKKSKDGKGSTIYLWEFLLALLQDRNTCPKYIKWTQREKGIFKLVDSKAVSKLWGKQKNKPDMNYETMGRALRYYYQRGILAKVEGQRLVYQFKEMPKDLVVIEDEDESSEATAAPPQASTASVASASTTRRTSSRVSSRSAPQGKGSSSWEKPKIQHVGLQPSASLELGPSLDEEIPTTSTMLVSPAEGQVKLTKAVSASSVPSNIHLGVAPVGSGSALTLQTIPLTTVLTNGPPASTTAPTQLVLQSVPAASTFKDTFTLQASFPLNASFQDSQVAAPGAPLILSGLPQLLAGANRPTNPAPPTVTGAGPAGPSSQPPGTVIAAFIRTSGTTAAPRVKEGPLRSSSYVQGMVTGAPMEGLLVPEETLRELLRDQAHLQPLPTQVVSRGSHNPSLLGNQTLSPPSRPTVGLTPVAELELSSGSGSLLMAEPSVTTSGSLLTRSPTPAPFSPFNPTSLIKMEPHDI
# Chain of CRX (O43186 whole entry): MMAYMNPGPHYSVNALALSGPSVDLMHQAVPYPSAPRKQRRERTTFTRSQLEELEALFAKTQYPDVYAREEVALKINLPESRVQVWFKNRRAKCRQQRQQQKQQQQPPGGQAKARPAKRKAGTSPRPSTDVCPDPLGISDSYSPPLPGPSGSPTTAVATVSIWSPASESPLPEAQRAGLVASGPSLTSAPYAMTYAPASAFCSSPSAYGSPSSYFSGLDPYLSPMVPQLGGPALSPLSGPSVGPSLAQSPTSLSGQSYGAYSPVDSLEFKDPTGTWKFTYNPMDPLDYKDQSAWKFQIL
# Chain of ETV5 (P41161 whole entry): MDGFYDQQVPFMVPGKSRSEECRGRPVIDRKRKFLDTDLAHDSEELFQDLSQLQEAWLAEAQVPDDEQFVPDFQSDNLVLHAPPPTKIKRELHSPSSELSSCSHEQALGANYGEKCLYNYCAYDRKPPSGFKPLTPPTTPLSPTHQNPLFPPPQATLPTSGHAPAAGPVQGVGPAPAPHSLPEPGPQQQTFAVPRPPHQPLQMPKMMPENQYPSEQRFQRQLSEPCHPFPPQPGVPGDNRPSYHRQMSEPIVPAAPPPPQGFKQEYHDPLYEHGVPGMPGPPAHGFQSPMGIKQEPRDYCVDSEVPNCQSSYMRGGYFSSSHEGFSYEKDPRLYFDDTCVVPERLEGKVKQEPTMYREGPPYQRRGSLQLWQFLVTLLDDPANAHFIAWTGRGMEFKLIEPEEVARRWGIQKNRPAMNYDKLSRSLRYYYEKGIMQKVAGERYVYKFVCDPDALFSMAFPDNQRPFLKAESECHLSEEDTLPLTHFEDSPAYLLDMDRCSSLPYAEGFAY
# Chain of ETV6 (P41212 whole entry): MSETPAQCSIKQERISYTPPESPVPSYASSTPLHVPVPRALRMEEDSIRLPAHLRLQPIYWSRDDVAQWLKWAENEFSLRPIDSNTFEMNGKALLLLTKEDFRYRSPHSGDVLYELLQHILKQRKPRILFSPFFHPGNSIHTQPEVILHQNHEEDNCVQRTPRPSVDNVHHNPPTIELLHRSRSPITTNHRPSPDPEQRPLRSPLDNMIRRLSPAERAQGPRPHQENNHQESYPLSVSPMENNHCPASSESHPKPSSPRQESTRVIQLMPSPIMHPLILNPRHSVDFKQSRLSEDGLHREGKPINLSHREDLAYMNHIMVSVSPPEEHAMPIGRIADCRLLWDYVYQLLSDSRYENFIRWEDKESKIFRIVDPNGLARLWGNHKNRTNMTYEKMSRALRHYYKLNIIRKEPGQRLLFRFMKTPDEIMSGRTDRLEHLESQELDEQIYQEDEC
Sequence,binding signal (FEV),binding signal (ETV5),binding signal (SPIC),binding signal (ELF4),binding signal (ELK4),binding signal (ETV2),binding signal (ELF3),binding signal (CRX),binding signal (ETV1),binding signal (ERF),binding signal (ETV3L),binding signal (ETS2),binding signal (SPDEF),binding signal (ETV7),binding signal (ELF5),binding signal (ETV3),binding signal (ETV6)
CTACGT,"1.28 fold enrichment (6-mer frequency, TF over GST control)","1.09 fold enrichment (6-mer frequency, TF over GST control)","1.17 fold enrichment (6-mer frequency, TF over GST control)","1.24 fold enrichment (6-mer frequency, TF over GST control)","1.24 fold enrichment (6-mer frequency, TF over GST control)","1.03 fold enrichment (6-mer frequency, TF over GST control)","1.01 fold enrichment (6-mer frequency, TF over GST control)","1.01 fold enrichment (6-mer frequency, TF over GST control)","1.3 fold enrichment (6-mer frequency, TF over GST control)","1.24 fold enrichment (6-mer frequency, TF over GST control)","1.29 fold enrichment (6-mer frequency, TF over GST control)","1.12 fold enrichment (6-mer frequency, TF over GST control)","1.12 fold enrichment (6-mer frequency, TF over GST control)","1.35 fold enrichment (6-mer frequency, TF over GST control)","1.27 fold enrichment (6-mer frequency, TF over GST control)","1.17 fold enrichment (6-mer frequency, TF over GST control)","1.42 fold enrichment (6-mer frequency, TF over GST control)"
CTCAGT,"1.12 fold enrichment (6-mer frequency, TF over GST control)","1.14 fold enrichment (6-mer frequency, TF over GST control)","1.24 fold enrichment (6-mer frequency, TF over GST control)","1.21 fold enrichment (6-mer frequency, TF over GST control)","1.19 fold enrichment (6-mer frequency, TF over GST control)","1.2 fold enrichment (6-mer frequency, TF over GST control)","1.35 fold enrichment (6-mer frequency, TF over GST control)","1.08 fold enrichment (6-mer frequency, TF over GST control)","1.12 fold enrichment (6-mer frequency, TF over GST control)","1.11 fold enrichment (6-mer frequency, TF over GST control)","1.18 fold enrichment (6-mer frequency, TF over GST control)","1.1 fold enrichment (6-mer frequency, TF over GST control)","1.06 fold enrichment (6-mer frequency, TF over GST control)","1.12 fold enrichment (6-mer frequency, TF over GST control)","1.09 fold enrichment (6-mer frequency, TF over GST control)","1.24 fold enrichment (6-mer frequency, TF over GST control)","1.08 fold enrichment (6-mer frequency, TF over GST control)"
